Among the data in PubChem BioAssay AID488969 (Vanderbilt High Throughput Screening Facility, 2010) are z-score values, retold here.

In all, about 110,000 compounds were measured (“z-score”: median about -0.1, highest 2% from about 2 on). The entries come from a sample that favours the highest values as a whole. Activity calls are given as the source filed them.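 Rule for the calls: active = z-score in the third read window above 3 or below -3; inactive = the rest.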

The assay deals with Metabotropic glutamate receptor 8 (Rattus norvegicus) (UniProt P70579). Description: mGluR8 Gi/Go-coupled signaling modulation – cell-based, rat, thallium flux, HTS, primary screen (AID 488969). To be noted: HEK293 rat mGluR8, GIRK (G protein-gated inwardly rectifying potassium channel) thallium flux, FluoZin2; at 10 µM; stronger effect = higher value; submaximal glutamate (EC20) added with thallium.
Metabotropic glutamate receptor 8 (Rattus norvegicus), sequence (P70579 whole entry, looked up): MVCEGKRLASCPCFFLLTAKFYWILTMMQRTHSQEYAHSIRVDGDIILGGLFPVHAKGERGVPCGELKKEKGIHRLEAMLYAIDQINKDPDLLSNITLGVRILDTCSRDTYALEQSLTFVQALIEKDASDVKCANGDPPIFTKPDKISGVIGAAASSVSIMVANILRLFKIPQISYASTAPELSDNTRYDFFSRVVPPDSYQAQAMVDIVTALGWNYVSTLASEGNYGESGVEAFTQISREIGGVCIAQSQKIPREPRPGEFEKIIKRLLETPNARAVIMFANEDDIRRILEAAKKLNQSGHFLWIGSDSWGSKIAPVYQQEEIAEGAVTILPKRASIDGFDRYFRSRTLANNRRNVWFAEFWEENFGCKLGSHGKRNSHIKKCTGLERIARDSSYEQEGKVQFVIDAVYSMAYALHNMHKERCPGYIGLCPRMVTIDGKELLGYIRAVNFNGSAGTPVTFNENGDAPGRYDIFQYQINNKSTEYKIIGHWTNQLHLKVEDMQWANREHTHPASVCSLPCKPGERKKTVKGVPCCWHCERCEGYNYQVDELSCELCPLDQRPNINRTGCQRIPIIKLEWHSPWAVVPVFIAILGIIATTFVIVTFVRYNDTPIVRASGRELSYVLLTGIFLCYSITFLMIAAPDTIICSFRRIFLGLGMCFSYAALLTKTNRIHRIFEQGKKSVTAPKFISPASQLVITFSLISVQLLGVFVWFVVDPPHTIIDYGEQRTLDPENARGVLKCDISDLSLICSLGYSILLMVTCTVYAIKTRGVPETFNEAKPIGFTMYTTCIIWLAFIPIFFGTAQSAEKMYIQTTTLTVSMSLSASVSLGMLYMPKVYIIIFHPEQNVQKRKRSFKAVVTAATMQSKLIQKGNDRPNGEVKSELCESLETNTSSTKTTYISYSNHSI
Turning to `CC1=CC(=Nc2c(C)n(C)n(-c3ccccc3)c2=O)C=C(C)C1=O`, the z-score is 0.433.
In the case of `N#C/C(=C\c1ccc(Cl)cc1Cl)c1n[nH]c(Cn2cncn2)n1`, the z-score was -1.59.
Consider `Cc1cc(-c2n[nH]c(=S)n2CC(C)C)cs1`, for which the z-score turned out to be -0.405.
`COc1ccc(CNC(=O)COC(=O)[C@H](Cc2c[nH]c3ccccc23)NC(=O)c2cccs2)cc1` had a z-score of 0.0349.
As for `CC(C)CNC(=O)c1ccccc1NC(=O)Nc1ccccc1`, the z-score was 0.337.
Consider `O=C(NNC(=O)c1sc2ccccc2c1Cl)Nc1ccc(Cl)cc1`, for which the z-score was -0.0174.
As to `Cc1ccc(N=Nc2c(C)[nH][nH]c2=O)c(C)c1`, the z-score was 0.772.
In turn, `COc1cc(C2Nn3c(nnc3-c3ccccc3OC)S2)ccc1O` (stereo not given) displayed a z-score of -0.0272.
The compound `O=C(NCCCN1CCN(c2ccccc2)CC1)Nc1ccccc1C(F)(F)F` came in with a z-score of -0.506.
`N#CNC(=Nc1cccc(F)c1)SCc1cccc(F)c1` gave a z-score of -0.141.
With `O=C(COc1ccc(Cl)cc1Cl)NC(=S)N1CCCc2ccccc21`, the z-score was 13.2 (active).
As for `COc1ccc(-c2nc(C)ncc2N=Nc2ccccc2)cc1`, the z-score was -0.33.
`C1=CN2CCC1C(c1ccccc1)C2` (stereo not given) had a z-score of 2.05.
In turn, `N#Cc1cn(-c2ccccc2)nc1-c1ccco1` returned a z-score of -0.0798.
For `COc1ccc(S(=O)(=O)Nc2cccc(NC(C)=O)c2)cc1` the value was 0.142; for `C=CCn1c(-c2csc(-c3ccccc3)n2)n[nH]c1=S`, 0.103; for `Cc1ccc(S(=O)(=O)NC(CC(=O)N2CCc3ccccc32)c2ccco2)cc1` (stereo not given), -0.465.
As for `OC(CN=c1sc2ccccc2n1CC(O)COc1ccccc1)COc1ccccc1` (stereo not given), the figure is 0.0732; as for `O=C(O)C1C2C=CC(C2)C1C(=O)NCCc1ccccc1` (stereo not given), -0.122.
`CCn1c(SCC(=O)N2CCC(C(N)=O)(N3CCCCC3)CC2)nc2ccccc2c1=O` came in with a z-score of -1.2.
As for `Cc1ccc(-c2nc3cnccn3c2Nc2ccccc2)o1`, the z-score came to -0.467.
`Cc1cccc(NC(=S)NCCN2CCOCC2)c1C` registered a z-score of -0.235.
For `O=C(O)Cn1c(SCc2cccc3ccccc23)nc2ccccc21`, the z-score is 1.11.
In turn, `Cc1ccc(NC(=O)N2CCC(C(N)=O)CC2)cc1` came in with a z-score of 0.0373.
Consider `Cc1n[nH]c(C)c1SCC(=O)Nc1ccc(F)cc1`, for which the z-score was 0.159.
Compound `c1ccc2c(c1)ncn2CCC1CCCCC1` showed a z-score of 0.093.
`S=c1[nH]nc(-c2ccco2)n1/N=C/C=C/c1ccco1` registered a z-score of -0.366.
`Cc1ccc(NC(=O)N2C(=O)C3(OCCO3)c3ccccc32)cc1`: the z-score turned out to be -0.237.
Take `CN(C)C(=O)CSc1cccc2cccnc12`: the z-score was 7 (active).
As for `COc1ccccc1/C=N/NC(=O)CC(=O)NCc1cccnc1`, the z-score was determined as -0.2.
In the case of `O=C(c1ccc(CNc2c(NC3CCCCC3)c(=O)c2=O)cc1)N1CCc2ccccc21`, the z-score was -0.164.
Turning to `CC(c1ccc(F)cc1)n1c(-c2ccc3ccccc3n2)n[nH]c1=S` (stereo not given), the z-score was 6.84 (active).
`CCOC(=O)c1c(C)[nH]c(C(=O)/C(C#N)=C/c2ccc(OC(F)F)c(OC)c2)c1C`: the z-score amounted to -0.315.
Regarding `O=C(CCC(=O)OCC(=O)c1cccc([N+](=O)[O-])c1)Nc1ccccc1Cl`, the z-score was 0.0825.
In the case of `CCc1nnc(NC(=O)C2COc3ccccc3O2)s1` (stereo not given), the z-score is 0.0066.
Regarding `COCCn1c(CN2CCN(c3ccc(OC)cc3)CC2)nc2c1c(=O)n(C)c(=O)n2C`, the z-score was determined as -0.219.
As for `CN1C2C=C3C(C#N)=C(N)C(C#N)(C#N)[C@H](c4c(F)cccc4F)[C@H]3C1CC2` (stereo not given in full), the z-score is -0.484.
`CS(=O)(=O)Nc1ccc(-c2n[nH]c(=S)n2-c2ccccc2)cc1`: the z-score was determined as 0.118.
As for `O=C(NNc1cccc(Cl)n1)c1cccnc1Cl`, the figure is -0.00142.
For the compound `COc1ccc(OC)c(Nc2ncnc3c2cnn3-c2ccccc2)c1`, the z-score was -0.143.
For the compound `Cc1csc(NC(=O)C(Cc2ccccc2)n2cccc2)n1` (stereo not given), the z-score is 5.2 (active).
The compound `O=C(/N=C1/c2ccccc2CN1c1ccccc1)Nc1ccccc1` yielded a z-score of -0.236.
As for `N#CCCN1CCN(S(=O)(=O)c2ccc3c(c2)OCCCO3)CC1`, the figure is -0.473; as for `O=C(O)C1[C@H]2C(=O)N(C3CCCC3)C[C@]23C=C[C@H]1O3` (stereo not given in full), 0.231.
Compound `CC1=C(C(N)=O)C(c2cccs2)n2nc(-c3cccc(Cl)c3)nc2N1` (stereo not given) showed a z-score of 2.14.
For `N=C1S/C(=C\c2cn[nH]c2-c2ccc(F)cc2)C(=O)N1c1ccccc1F` the value was 0.348; for `C=C(C)CNC(=S)N/N=C/C1=CCC2CC1C2(C)C` (stereo not given), 0.611.
As for `COc1ccc(N2CCN(C(=O)c3cccc(N4C(=O)C5CC=CC(C)C5C4=O)c3)CC2)cc1` (stereo not given), the figure is -0.43; as for `S=C(Nc1ccc(Oc2ccccc2)cc1)NC1CCCCCC1`, 0.425.
`Cn1cccc1C(=O)N1CCN(c2cccc(C(F)(F)F)c2)CC1` displayed a z-score of -0.386.
`Cc1ccc(S(=O)(=O)CCc2nc3ccccc3s2)cc1C` had a z-score of -0.169.
As for `O=C(Nc1ccccc1C(=O)N/N=C/c1ccco1)c1ccccc1`, the figure is 3.37 (active); as for `COc1ccccc1OCC(=O)Nc1oc(-c2ccccc2)c(-c2ccccc2)c1C#N`, 2.87; as for `Cc1cc(N2CCOCC2)n2ncc(-c3ccccc3)c2n1`, -0.401.
Consider `O=C(Oc1ccc(Cl)c2cccnc12)c1cccc([N+](=O)[O-])c1`, for which the z-score was 0.0891.
`Cc1cccc(N2C(=O)CS/C2=N\NC(=O)c2ccc(Cl)cc2)c1C`: the z-score is 3.96 (active).
The compound `O=C(NNC(=S)NC1CCCCC1)c1cccc(S(=O)(=O)Nc2ccccc2Cl)c1` gave a z-score of -0.537.
Turning to `Cc1cc(C)c2nc(SCC(=O)N3CC(=O)Nc4ccccc43)c(C#N)cc2c1`, the z-score is -0.188.
For `C/C(=N\NC(=O)c1ccc(OC2CCCC2)cc1)c1ccc(C)s1` the value was 1.05.
`N=c1c(C(=O)NCc2ccco2)cc2c(=O)n3ccccc3nc2n1Cc1ccccc1`: the z-score is 1.15.
